# Test results from PubChem BioAssay AID588856 (National Center for Advancing Translational Sciences (NCATS), 2011).
# The campaign covered roughly 410,000 compounds. About 3,100 (0.76%) were called active. Entries that show only a call come without a potency. The call rests on the fitted dose curve; in most records, active means well fitted cell-killing curve with a large enough effect; inactive means no such curve, though single readings can be large or run the other way. The full list was thinned out, with actives kept by preference.
# Assay: qHTS for Inhibitors of TGF-b: Cytotox Counterscreen
# Details: HepG2 CAGA-GFP viability, ATP luminescence, 18 h; series mostly up to 46.1 µM
# Source text: TGF-b is a main component in the TGF-b signaling pathway which plays diverse roles in cellular and development pathways. TGF-b is mediated by transcription factors called "Smads". Although the Smad-dependent pathway is the primary canonical TGF-b signaling mode, TGF-b1 can also activate alternative signaling pathways, including those involving MAPK (ERK, JNK and p38). This interaction may mediate or enhance Smad-dependent responses, or can exert Smad-independent effects. The complexity of this signaling cascade allows the TGF-b superfamily to perform unique, overlapping or redundant functions. We believe that targeting the TGF-beta pathway at the Smad-transcription factor level may eliminate the consequences of disrupting the entire pathway and offer specificity without affecting other signaling pathways. Smad3 is the primary transducer of TGF-b's signals and Smad3 regulates many functions attributed to TGF-b signaling. We hypothesize that Smad3 inhibitors will selectively eliminate Smad3-specific TGF-beta signals without undesired off-target effects. We aim to identify Smad3-small molecule antagonists using a quantitative high throughput screening (qHTS) approach.
# A high-throughput assay was developed to screen the NIH Molecular Libraries Small Molecule Repository (MLSMR). This is a cell based assay, where TGF-b is tagged with GFP. This is a counterscreen that evaluates the cytotoxicity of the compounds that were screened in the primary cell-based screen (AID 588855).
# MH087449NIH Chemical Genomics Center [NCGC]
# NIH Molecular Libraries Probe Centers Network [MLPCN]
# Assay Submitter (PI): Sushil Rane, National Institute of […]
# Suspensions of trypsinized HEPG2 CAGA-GFP cells were dispensed into white, tissue culture-treated, solid 1536-well plates at 5uL/well (1000 cells/well final concentration) in DMEM medium supplemented with 1% FBS. Plates were incubated at 37 degrees C for 2 hours, after which 23 nL of compounds or DMSO were delivered to each well using a pin tool. One uL of recombinant TGF-beta in DMEM (1% FBS) was then dispensed (500 pg/mL final concentration), and plates were incubated at 37 degrees C for 18 hours. Two uL of CellTiter Glo (Promega), a luminescence-based viability reagent, was dispensed, followed by a 10 minute room temperature incubation. The plates were then measured on a PerkinElmer ViewLux plate reader for luminescence (clear filter) using a 5 second exposure. The %Activity was determined from the corrected luminescence values. Wells containing media only (no cells) were used to normalize %Activity of identified toxic compounds; media-only wells corresponded to 100%Activity (complete cell-killing), while DMSO-dosed cell controls were used to normalize 0%Activity (no toxicity).
# Concentration-response curves were fitted to the signals arising from the resulting luminescence. The concentration-effect curves were then classified based on curve quality (r2), response magnitude and degree of measured activity, and compounds were subsequently categorized based on their curve class.
# Potency means the concentration at half of the fitted maximal effect.
row,Structure (SMILES),Potency
1,O=C1CCC[C@@H]2C[C@@]3(C[C@@H]4CCN1[C@H]24)Nc1ccccc1NC3=NCc1ccccc1,inactive
2,Cc1ccc(C=O)cc1Cl,inactive
3,O=C(Nc1cc(C(F)(F)F)ccc1Cl)c1ccc2c(c1)CCN2S(=O)(=O)c1ccccc1,inactive
4,CN(Cc1ccccc1)CC(O)COc1ccc(CNCc2cc3ccccc3s2)cc1 (stereo not drawn),11.2 µM (active)
5,C(=Nc1ccc(/C=C/c2ccnc3ccccc23)cc1)c1cc2c3c(c1)CCCN3CCC2,inactive
6,COc1ccc(-c2nnc(SC(=O)N3c4ccccc4Sc4ccccc43)o2)cc1,11.2 µM (active)
7,COc1ccc(NC(=O)CCCN2C(=O)CCn3nc(-c4cn(C)c5ccccc45)cc32)cc1OC,inactive
8,Cn1cc(C(=O)c2ccc(Cl)cc2Cl)cc1C(=O)NN,inactive
9,Cc1c(Cl)cccc1NC(=O)CSc1ccc(-c2cccnc2)nn1,inactive
10,O=C1CN(Cc2ccccc2)S(=O)(=O)c2ccccc21,inactive
11,CC(C)c1ccc(NC(=O)Cn2nnc(C(=O)NCCc3ccccc3)c2N)cc1,inactive
12,Cc1nc2c(OCc3ccc(Cl)cc3Cl)cccn2c1N(C)CC1CC1,11.2 µM (active)
13,CCOC(=O)[C@H]1[C@H]2COc3cc(OC)ccc3[C@@H]2N2C(=O)N(c3ccc(Br)cc3)C(=O)[C@@]12C,inactive
14,O=C(CSc1nccn1Cc1ccc(F)cc1)NCc1ccccc1,inactive
15,CCC(C)c1ccc2oc(-c3ccc(NC(=O)c4cc5ccccc5o4)cc3)nc2c1 (stereo not drawn),inactive
16,Cc1ccc(Cn2c(CCCNC(=O)C3CCCCC3)nc3ccccc32)cc1,inactive
17,CCN(CC)S(=O)(=O)c1ccc(N2CCCC2)c(NC(=O)c2ccc([N+](=O)[O-])o2)c1,inactive
18,O=C(c1ccco1)n1nc(-c2ccc(Cl)cc2)nc1NCc1ccccc1,inactive
19,Cc1ccccc1CN1CCC(CNC(=O)c2c(C)oc3ncnc(N4CCCCC4)c23)CC1,inactive
20,Cc1nnc2n1N=C(c1ccc3c(c1)NC(=O)CO3)CS2,inactive
21,CC(C)(C)c1ccc(C(=O)NCC(c2ccco2)S(=O)(=O)c2ccc(F)cc2)cc1 (stereo not drawn),inactive

row,Structure (SMILES),Potency
1,OCCNc1ncnc2oc(-c3ccco3)c(-c3ccco3)c12,inactive
2,Cc1cccc(NC(=O)Nc2ccc3c(c2)OCO3)n1,22.4 µM (active)
3,CN(CCC#N)c1ccc(C=O)cc1,inactive
4,CCOc1ccc(-c2n[nH]c3c2C(c2ccccc2OC)N(c2ccc(Br)cc2)C3=O)cc1 (stereo not drawn),inactive
5,Cn1c(=O)c(=O)n(C)c2cc(NC(=O)c3ccccc3Br)ccc21,inactive
6,CC(C)NC(=O)C1CCC(Cn2c(=O)c3sccc3n(Cc3ccc(F)cc3)c2=O)CC1 (stereo not drawn),inactive
7,O=c1[nH]c(CCl)nc2cc(-c3ccc(Cl)cc3)sc12,4.47 µM (active)
8,Cc1oc2ncn(CC(C)C)c(=O)c2c1C(=O)N1CCN(c2ccccc2F)CC1,inactive
9,Cc1ccccc1CN1CCC(C(=O)Nc2ccc(Oc3cccnc3)cc2)CC1,inactive
10,OC[C@@H]1O[C@H](n2cnc3c(SCc4ccccc4)ncnc32)[C@H](O)[C@H]1O,inactive
11,Cc1cccnc1C(NC(=O)C1CCN(Cc2ccc(Cl)c(Cl)c2)CC1)c1ccc(Cl)cc1 (stereo not drawn),inactive
12,COc1cccc(CNn2cn[nH]c2=S)c1OCc1ccccc1,inactive
13,COc1ccccc1-c1noc(-c2ccc(NCc3ccccc3)c([N+](=O)[O-])c2)n1,inactive
14,CCOC(=O)c1c(NC(=O)/C(C#N)=C/c2ccccc2)sc2c1CCC2,inactive
15,CC1=C(C(=O)N2CCN(c3cccc(C(F)(F)F)c3)CC2)C2(CCCCC2)OC1=O,inactive
16,O=C(CSc1nnc(CN2CCCC2)n1-c1ccc(F)cc1)c1ccc2c(c1)OCO2,inactive
17,Cc1nnc(N2CCC(C(=O)Nc3ccc(F)cc3)CC2)c2nn(-c3ccc(Cl)cc3)c(C)c12,11.2 µM (active)
18,CSc1ncc(Cl)c(C(=O)Nc2ccc(S(=O)(=O)N3CCCC(C)C3)cc2)n1 (stereo not drawn),inactive
19,CC(=O)OCC(NC(=O)C(Cc1ccccc1)NC(=O)OC(C)(C)C)C1OC(n2ccc(=O)[nH]c2=O)C(OC(C)=O)C1OC(C)=O (stereo not drawn),inactive
20,Cc1cccc(N2CCN(C(=O)c3cc4c(=O)oc5ccccc5c4s3)CC2C)c1 (stereo not drawn),inactive
21,CCCCNC(=O)C1CCCN(c2nnc(C)c3c(C)n(-c4ccc(Cl)cc4)nc23)C1 (stereo not drawn),inactive

row,Structure (SMILES),Potency
1,COc1ccc(OC)c(CNC(=O)c2c3c(nc4ccccc24)C(=O)N(C2CCCCC2)C3)c1,inactive
2,CCN(CC)CCNC(=O)Cn1ncc2c3ccccc3n(Cc3ccccc3C)c2c1=O,15.8 µM (active)
3,CCc1nc2ccc(C(=O)N3CCN(c4cc(Cl)ccc4C)CC3)cc2nc1CC,inactive
4,COc1ccccc1Nc1c2c(nc3ccc(NC(=O)/C=C/c4cc(OC)c(OC)c(OC)c4)cc13)CCCC2,5.62 µM (active)
5,O=C(Oc1ccc(-c2nc(-c3ccccn3)no2)cc1)c1ccccc1,5.01 µM (active)
6,O=C(O)c1c(Br)c(Br)c(Br)c(Br)c1C1c2ccc(O)cc2Oc2cc(O)ccc21,inactive
7,Fc1ccc(Nc2nc(SCc3ccccc3Cl)nc3ccccc23)cc1,17.8 µM (active)
8,O=C(COc1ccccc1C(=O)Nc1ccccc1)Nc1cccc(F)c1,inactive
9,O=C(COc1ccc(-c2ccccc2)cc1)NN=C1CCCC1,inactive
10,CN(Cc1ccccc1)c1ccc(/C=C/c2ccnc3ccccc23)cc1,inactive
11,O=C(OCc1nc2ccccc2[nH]1)C1CCCCC1,inactive
12,CCc1nnc(NC(=O)CCN(c2ccc(C)cc2)S(=O)(=O)c2ccccc2)s1,inactive
13,c1ccc2[nH]c(-c3nc4ccccc4[nH]3)nc2c1,10 µM (active)
14,Cc1[nH]n(-c2ccccc2)c(=O)c1CCOC(=O)c1ccc(C(F)(F)F)cc1,inactive
15,COc1ccc(NC(=O)C(=O)NCc2ccco2)cc1,inactive
16,O=c1cc2nc(-c3ccccc3)nc(SCCOc3ccc(Cl)cc3)n2[nH]1,inactive
17,CN1c2ccc(Cl)cc2-c2nc(SCC(=O)Nc3cc(F)ccc3F)ncc2S1(=O)=O,inactive
18,COc1ccc(/C=C/c2ccccn2)cc1OC,inactive
19,O=C(Nc1cccc2cccnc12)C(F)(F)F,inactive
20,COC(=O)c1cc(S(=O)(=O)N2CCN(c3cc(Cl)ccc3C)CC2)c[nH]1,inactive
21,COc1cccc(NC(=O)CSc2cc(=O)n(C)c3ccc(Cl)cc23)c1,inactive
